Screen size: about 5,500 compounds; about 2,000 (36%) were called active. Inconclusive results (about 18%) are left out. Cut-off read from the data, not from the text of the source: active = normalized growth mostly below about 0.91 (no sharp cut-off); inconclusive = no clear call, values can overlap the other calls; inactive = mostly above about 0.92. Some of the results follow.
Assay: chemical genetic growth profiling, strain panel (AID 1159580);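 note: tested at 20 µM; growth read once vehicle control cultures reached saturation at 30 °C; 1 = growth at the plate median or of vehicle wells; lower values mean less growth of the strain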
Settings: S. cerevisiae deletion strains, growth OD

Measured: normalized growth

CCCCC/C=C/CCC(=O)N[C@H]1[C@H](Oc2c3cc4cc2Oc2ccc(cc2Cl)[C@@H](O[C@@H]2O[C@H](CO)[C@@H](O)[C@H](O)[C@H]2NC(C)=O)[C@@H]2NC(=O)[C@H](NC(=O)[C@@H]4NC(=O)[C@H]4NC(=O)C(Cc5ccc(c(Cl)c5)O3)NC(=O)[C@H](N)c3ccc(O)c(c3)Oc3cc(O)cc4c3)c3ccc(O)c(c3)-c3c(OC4O[C@H](CO)[C@@H](O)[C@H](O)[C@@H]4O)cc(O)cc3[C@@H](C(=O)O)NC2=O)O[C@H](CO)[C@@H](O)[C@@H]1O (stereo not given in full)
inactive: locus YAL021C, strain ccr4, hits give low values 1 | locus YAL026C, strain drs2, hits give low values 1 | locus YAL030W, strain snc1, hits give low values 0.995 | locus YBL061C, strain skt5, hits give low values 0.987 | locus YBR009C, strain hhf1, hits give low values 0.996 | locus YBR023C, strain chs3, hits give low values 0.998 | locus YBR171W, strain sec66, hits give low values 1 | locus YBR231C, strain swc5, hits give low values 0.991 | locus YBR279W, strain paf1, hits give low values 0.997 | locus YCL011C, strain gbp2, hits give low values 1.01 | locus YCL016C, strain dcc1, hits give low values 0.995 | locus YCL061C, strain MRC1, hits give low values 0.999 | locus YCL069W, strain vba3, hits give low values 0.996 | locus YCR088W, strain abp1, hits give low values 1.01 | locus YDL005C, strain med2, hits give low values 0.995 | locus YDL040C, strain nat1, hits give low values 1 | locus YDR001C, strain nth1, hits give low values 1 | locus YDR069C, strain doa4, hits give low values 1 | locus YDR137W, strain rgp1, hits give low values 1.01 | locus YDR159W, strain sac3, hits give low values 0.977 | locus YDR195W, strain ref2 0.918 | locus YDR297W, strain sur2, hits give low values 0.998 | locus YDR334W, strain swr1, hits give low values 1.01 | locus YDR335W, strain msn5, hits give low values 0.998 | locus YDR392W, strain spt3, hits give low values 0.967 | locus YEL003W, strain gim4, hits give low values 0.989 | locus YEL037C, strain rad23, hits give low values 1.05 | locus YEL061C, strain CIN8 (second series), hits give low values 0.999 | locus YER015W, strain faa2, hits give low values 0.999 | locus YER016W, strain bim1, hits give low values 1.01 | locus YER111C, strain swi4, hits give low values 0.987 | locus YER155C, strain BEM2 (second series), hits give low values 1.01 | locus YFR010W, strain ubp6, hits give low values 1.03 | locus YGL167C, strain pmr1, hits give low values 0.993 | locus YGL173C, strain kem1, hits give low values 0.994 | locus YGL227W, strain vid30, hits give low values 1 | locus YGL240W, strain doc1, hits give low values 0.973 | locus YGL253W, strain hxk2, hits give low values 1 | locus YHR013C, strain ard1, hits give low values 0.981 | locus YHR027C, strain rpn1, hits give low values 1 | locus YHR030C, strain SLT2, hits give low values 0.964 | locus YHR079C, strain IRE1, hits give low values 0.956 | locus YHR142W, strain chs7, hits give low values 1.03 | locus YJL092W, strain hpr5, hits give low values 1 | locus YJL095W, strain BCK1 (second series), hits give low values 1 | locus YJL095W, strain BCK1, hits give low values 0.956 | locus YJL115W, strain asf1, hits give low values 0.996 | locus YJL129C, strain trk1, hits give low values 1 | locus YJL154C, strain vps35, hits give low values 1.01 | locus YJL164C, strain tpk1, hits give low values 1.01 | locus YJL166W, strain qcr8, hits give low values 0.993 | locus YJL187C, strain SWE1, hits give low values 1 | locus YJR066W, strain TOR1, hits give low values 0.935 | locus YKL160W, strain elf1, hits give low values 0.995 | locus YKR026C, strain gcn3, hits give low values 0.99 | locus YKR091W, strain srl3, hits give low values 0.996 | locus YLL001W, strain dnm1, hits give low values 1.02 | locus YLL026W, hits give low values 0.996 | locus YLL041C, strain sdh2, hits give low values 1 | locus YLR027C, strain aat2, hits give low values 1.01 | locus YLR113W, strain HOG1, hits give low values 0.942 | locus YLR221C, strain rsa3, hits give low values 1.01 | locus YLR258W, strain gsy2, hits give low values 1.01 | locus YLR262C, strain YPT6 (second series), hits give low values 1.01 | locus YLR320W, strain mms22, hits give low values 0.988 | locus YLR342W, strain FKS1, hits give low values 0.988 | locus YLR357W, strain rsc2, hits give low values 1 | locus YLR370C, strain arc18, hits give low values 1 | locus YLR384C, strain iki3, hits give low values 1 | locus YML120C, strain ndi1, hits give low values 1.01 | locus YMR058W, strain fet3, hits give low values 1 | locus YMR125W, strain sto1, hits give low values 1.01 | locus YMR129W, hits give low values 0.998 | locus YMR205C, strain PFK2, hits give low values 0.993 | locus YMR231W, strain pep5, hits give low values 0.991 | locus YNL071W, strain lat1, hits give low values 1 | locus YNL183C, strain NPR1, hits give low values 0.936 | locus YNL209W, strain ssb2, hits give low values 1 | locus YNL248C, strain rpa49, hits give low values 1.01 | locus YNL322C, strain KRE1 (second series), hits give low values 0.991 | locus YNR049C, strain mso1, hits give low values 1.01 | locus YOR001W, strain rrp6, hits give low values 1.01 | locus YOR070C, strain gyp1, hits give low values 1.02 | locus YOR080W, strain dia2, hits give low values 0.98 | locus YOR083W, strain WHI5, hits give low values 1 | locus YOR106W, strain vam3, hits give low values 1.02 | locus YOR231W, strain MKK1, hits give low values 0.961 | locus YOR265W, strain rbl2, hits give low values 1 | locus YOR270C, strain vph1, hits give low values 0.993 | locus YOR290C, strain snf2, hits give low values 1.01 | locus YPL051W, strain arl3, hits give low values 1.01 | locus YPL078C, strain atp4, hits give low values 0.999 | locus YPL106C, strain sse1, hits give low values 0.971 | locus YPL240C, strain hsp82, hits give low values 0.999 | locus YPL256C, strain CLN2, hits give low values 0.946

— PubChem BioAssay AID1159580 (chemical genetic matrix, 2015)
